# Measurements: ChEMBL document CHEMBL3988442, “University of Dundee, Small-Polar-MMV Screening Library” (2021)
# For some assays here: Potency and affinity values are given separately.
# Key:
# [1] = biological target: T1, Methionyl-tRNA synthetase, putative (Leishmania donovani (strain BPK282A1)) (UniProt E9BF75); assay: Leishmania donovani Methionine tRNA synthetase (LdMetRS):v7. Dose response assay; format: functional; parameters: conc 80 nM, time 150 minutes
# T1 sequence (whole entry): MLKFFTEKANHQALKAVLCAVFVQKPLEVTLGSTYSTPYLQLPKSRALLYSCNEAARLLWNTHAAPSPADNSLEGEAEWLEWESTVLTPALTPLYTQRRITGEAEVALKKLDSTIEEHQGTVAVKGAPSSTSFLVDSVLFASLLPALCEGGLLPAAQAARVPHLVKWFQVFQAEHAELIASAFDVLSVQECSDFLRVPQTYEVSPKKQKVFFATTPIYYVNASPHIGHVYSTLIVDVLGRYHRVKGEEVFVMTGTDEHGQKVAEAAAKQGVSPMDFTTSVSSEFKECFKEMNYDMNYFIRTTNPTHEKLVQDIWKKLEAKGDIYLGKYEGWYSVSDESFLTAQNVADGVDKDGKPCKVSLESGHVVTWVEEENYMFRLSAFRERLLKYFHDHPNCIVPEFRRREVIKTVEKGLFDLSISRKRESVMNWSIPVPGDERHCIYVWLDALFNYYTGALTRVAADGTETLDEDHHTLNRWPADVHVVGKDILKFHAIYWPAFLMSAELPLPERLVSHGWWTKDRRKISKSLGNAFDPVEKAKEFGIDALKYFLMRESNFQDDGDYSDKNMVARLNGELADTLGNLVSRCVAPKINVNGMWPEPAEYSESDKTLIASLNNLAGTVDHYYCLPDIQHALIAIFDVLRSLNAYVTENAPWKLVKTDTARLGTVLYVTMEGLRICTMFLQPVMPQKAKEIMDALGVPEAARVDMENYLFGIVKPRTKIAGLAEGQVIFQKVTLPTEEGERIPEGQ
# [2] = biological target: Protein translocase subunit SecA (Escherichia coli (strain K12)) (UniProt P10408); assay: Assay to Identify E. coli SecA ATPase Inhibitors; format: functional; parameters: scale not given: direction of the effect not stated beside the values; settings: 30 µM
# [3] = biological target: T2, Ubiquitin-activating enzyme e1, putative (Leishmania donovani (strain BPK282A1)) (UniProt E9BSI1); assay: Leishmania donovani Ubiquitin Activating Enzyme (LdE1); format: functional; parameters: scale not given: direction of the effect not stated beside the values; settings: 30 µM
# T2 sequence (whole entry): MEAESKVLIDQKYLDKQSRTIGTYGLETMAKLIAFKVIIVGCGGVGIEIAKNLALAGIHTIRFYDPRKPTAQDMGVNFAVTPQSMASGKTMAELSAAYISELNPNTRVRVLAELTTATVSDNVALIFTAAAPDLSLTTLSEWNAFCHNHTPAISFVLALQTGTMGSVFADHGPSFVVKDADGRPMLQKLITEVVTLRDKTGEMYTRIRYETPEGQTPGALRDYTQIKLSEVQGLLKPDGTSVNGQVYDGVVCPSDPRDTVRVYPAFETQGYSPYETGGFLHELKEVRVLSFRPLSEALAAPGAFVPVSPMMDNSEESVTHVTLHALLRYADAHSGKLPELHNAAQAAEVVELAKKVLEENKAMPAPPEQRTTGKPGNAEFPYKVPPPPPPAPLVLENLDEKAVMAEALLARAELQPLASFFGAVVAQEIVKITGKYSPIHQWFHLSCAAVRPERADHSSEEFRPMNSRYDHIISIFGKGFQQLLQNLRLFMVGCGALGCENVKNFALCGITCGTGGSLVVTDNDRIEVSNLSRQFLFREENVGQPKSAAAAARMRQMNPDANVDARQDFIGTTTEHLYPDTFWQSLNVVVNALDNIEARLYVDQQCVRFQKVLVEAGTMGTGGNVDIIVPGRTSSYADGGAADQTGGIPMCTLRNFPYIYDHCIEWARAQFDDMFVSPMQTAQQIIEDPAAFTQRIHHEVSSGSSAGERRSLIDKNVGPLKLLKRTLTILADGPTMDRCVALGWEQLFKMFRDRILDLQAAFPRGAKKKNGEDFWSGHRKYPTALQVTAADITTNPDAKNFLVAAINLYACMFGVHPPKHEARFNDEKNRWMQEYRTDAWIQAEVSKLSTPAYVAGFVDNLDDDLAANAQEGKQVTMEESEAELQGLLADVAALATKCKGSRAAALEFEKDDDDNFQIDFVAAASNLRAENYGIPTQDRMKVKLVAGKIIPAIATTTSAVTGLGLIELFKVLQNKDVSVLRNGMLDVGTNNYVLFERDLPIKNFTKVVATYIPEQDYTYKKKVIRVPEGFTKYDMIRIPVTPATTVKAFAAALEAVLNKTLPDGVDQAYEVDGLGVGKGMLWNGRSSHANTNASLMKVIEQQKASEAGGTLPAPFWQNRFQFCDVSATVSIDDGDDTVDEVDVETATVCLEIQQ
# [4] = biological target: T3, Aspartate--tRNA(Asp/Asn) ligase (Mycobacterium tuberculosis (strain ATCC 25618 / H37Rv)) (UniProt P9WFW3); assay: Assay for Asp RNA synthetase-1 from Mycobacterium tuberculosis; format: functional; parameters: scale not given: direction of the effect not stated beside the values; settings: 30 µM; note: in the data most compounds retested in dose-response had high values
# T3 sequence (whole entry): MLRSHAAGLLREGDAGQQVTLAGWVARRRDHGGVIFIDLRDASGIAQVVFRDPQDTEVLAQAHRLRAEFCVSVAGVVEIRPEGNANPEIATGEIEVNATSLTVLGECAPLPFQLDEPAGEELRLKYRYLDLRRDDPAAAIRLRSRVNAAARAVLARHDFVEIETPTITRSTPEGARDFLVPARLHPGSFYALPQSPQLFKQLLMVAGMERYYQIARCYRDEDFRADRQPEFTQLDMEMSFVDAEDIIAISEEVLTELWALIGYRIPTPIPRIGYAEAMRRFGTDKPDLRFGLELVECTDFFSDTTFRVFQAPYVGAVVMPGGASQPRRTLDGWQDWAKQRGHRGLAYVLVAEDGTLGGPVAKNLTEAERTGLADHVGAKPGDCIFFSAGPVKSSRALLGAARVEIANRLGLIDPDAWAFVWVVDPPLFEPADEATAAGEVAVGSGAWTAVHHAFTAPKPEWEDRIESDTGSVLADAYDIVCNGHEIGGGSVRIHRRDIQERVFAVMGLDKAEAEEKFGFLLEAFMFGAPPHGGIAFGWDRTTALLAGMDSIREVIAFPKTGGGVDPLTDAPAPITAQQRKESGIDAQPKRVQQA
# [5] = biological target: AMP-activated protein kinase, AMPK (Homo sapiens) (UniProt P54646+O43741+P54619+Q9UGJ0+Q9Y478+Q13131+Q9UGI9); assay: AMP-dependent Kinase enzyme assay. An in vitro enzyme assay that detects ADP turnover that is directly proportional to AMPK activity. This uses naive AMPK that is activated during the assay with MK-8722; format: functional; parameters: scale not given: direction of the effect not stated beside the values; settings: 30 µM
# [6] = biological target: Sialic acid-binding Ig-like lectin 9 (Homo sapiens) (UniProt Q9Y336); assay: Hs-Siglec9 ALPHAscreen SOP 20170721; parameters: scale not given: direction of the effect not stated beside the values; settings: 10 µM
# Trypanosoma cruzi = assay: Trypanosoma cruzi phosphomannomutase and mannose-1-phosphate guanylyltransferase assay; format: functional; parameters: scale not given: direction of the effect not stated beside the values; settings: 10 µM
# [7] = biological target: T4, Arginase-2, mitochondrial (Homo sapiens) (UniProt P78540); assay: in vitro enzyme assay to detect the production of urea directly proportional to the activity of Arginase II; format: functional; parameters: scale not given: in the data most compounds retested in dose-response had high values
# T4 sequence (whole entry): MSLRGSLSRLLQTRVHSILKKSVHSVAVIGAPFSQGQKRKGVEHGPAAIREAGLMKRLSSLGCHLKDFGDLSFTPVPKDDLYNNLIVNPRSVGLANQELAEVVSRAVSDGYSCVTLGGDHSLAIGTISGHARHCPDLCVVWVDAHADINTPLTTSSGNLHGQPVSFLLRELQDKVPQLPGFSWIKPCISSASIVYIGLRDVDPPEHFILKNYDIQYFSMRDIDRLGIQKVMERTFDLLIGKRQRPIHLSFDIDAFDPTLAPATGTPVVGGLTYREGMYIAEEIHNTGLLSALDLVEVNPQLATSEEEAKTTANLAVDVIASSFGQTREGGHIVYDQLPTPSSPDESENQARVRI
# [8] = biological target: T5, Proteasome subunit beta (Trypanosoma cruzi) (UniProt O96673); assay: Trypanosoma cruzi proteasome chymotrypsin-like activity (TcProtChymo) assay.; format: functional; parameters: scale not given: in the data most compounds retested in dose-response had high values; settings: 9.37 µM
# T5 sequence (whole entry): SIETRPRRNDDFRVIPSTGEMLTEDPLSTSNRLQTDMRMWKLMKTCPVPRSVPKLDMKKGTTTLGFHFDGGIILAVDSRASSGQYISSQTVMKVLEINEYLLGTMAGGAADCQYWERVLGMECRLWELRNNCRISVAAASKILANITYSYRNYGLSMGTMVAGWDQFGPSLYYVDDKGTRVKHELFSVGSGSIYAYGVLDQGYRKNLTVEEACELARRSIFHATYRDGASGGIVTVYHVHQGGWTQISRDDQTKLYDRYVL
# Homo sapiens = species: Homo sapiens; assay: To identify inhibition of the IFN signalling (Jak-Stat) pathway via expression of an eGFP reporter gene under the control of an IFN-stimulated response element (ISRE) containing MxA promoter.; format: functional; parameters: scale not given: direction of the effect not stated beside the values; settings: 30 µM
# [9] = biological target: Shiga toxin 2 (Escherichia coli O157:H7) (UniProt P09385+P09386); assay: E. coli 0.157:H7 Shiga Toxin SOP - stx2 screening assay; format: functional; parameters: scale not given: direction of the effect not stated beside the values; settings: 30 µM
# [10] = biological target: T6, Tyrosyl-tRNA synthetase, putative (Trypanosoma cruzi (strain CL Brener)) (UniProt Q4DSP6); assay: Trypanosoma cruzi tyrosyl tRNA synthetase (TcYRS) _High Tyrosine SOP; format: functional; parameters: scale not given: in the data most compounds retested in dose-response had high values; settings: 30 µM
# T6 sequence (whole entry): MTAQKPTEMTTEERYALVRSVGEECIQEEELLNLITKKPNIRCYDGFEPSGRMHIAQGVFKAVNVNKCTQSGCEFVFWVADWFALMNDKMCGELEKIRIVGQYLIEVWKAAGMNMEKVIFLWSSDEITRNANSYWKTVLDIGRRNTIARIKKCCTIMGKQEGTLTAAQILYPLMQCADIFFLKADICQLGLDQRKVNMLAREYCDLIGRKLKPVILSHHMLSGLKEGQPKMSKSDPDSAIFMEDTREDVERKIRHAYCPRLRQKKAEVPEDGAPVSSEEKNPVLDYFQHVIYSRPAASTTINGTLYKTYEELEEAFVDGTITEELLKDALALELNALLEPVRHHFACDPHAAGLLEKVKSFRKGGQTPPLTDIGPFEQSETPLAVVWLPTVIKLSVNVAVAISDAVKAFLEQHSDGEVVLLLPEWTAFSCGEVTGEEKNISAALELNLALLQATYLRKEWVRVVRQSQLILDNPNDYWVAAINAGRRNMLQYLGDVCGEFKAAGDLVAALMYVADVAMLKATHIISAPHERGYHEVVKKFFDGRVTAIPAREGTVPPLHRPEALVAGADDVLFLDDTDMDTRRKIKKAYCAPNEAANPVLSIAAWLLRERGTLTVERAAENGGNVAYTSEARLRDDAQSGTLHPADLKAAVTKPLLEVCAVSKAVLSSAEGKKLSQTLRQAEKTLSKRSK
# [11] = biological target: T6, Tyrosyl-tRNA synthetase, putative (Trypanosoma cruzi (strain CL Brener)); assay: Trypanosoma cruzi tyrosyl tRNA synthetase (TcYRS) SOP; format: functional; parameters: scale not given: direction of the effect not stated beside the values; settings: 30 µM
# [12] = biological target: Chromo domain-containing protein 1 (Saccharomyces cerevisiae (strain ATCC 204508 / S288c) (Baker's yeast)) (UniProt P32657); assay: ScCHD-1 Enzyme Inhibition Assay; format: functional; parameters: scale not given: in the data most compounds retested in dose-response had high values; settings: 30 µM
# Chromo domain-containing protein 1 (Saccharomyces cerevisiae (strain ATCC 204508 / S288c) (Baker's yeast)), sequence (P32657 whole entry, the tested form may be a part): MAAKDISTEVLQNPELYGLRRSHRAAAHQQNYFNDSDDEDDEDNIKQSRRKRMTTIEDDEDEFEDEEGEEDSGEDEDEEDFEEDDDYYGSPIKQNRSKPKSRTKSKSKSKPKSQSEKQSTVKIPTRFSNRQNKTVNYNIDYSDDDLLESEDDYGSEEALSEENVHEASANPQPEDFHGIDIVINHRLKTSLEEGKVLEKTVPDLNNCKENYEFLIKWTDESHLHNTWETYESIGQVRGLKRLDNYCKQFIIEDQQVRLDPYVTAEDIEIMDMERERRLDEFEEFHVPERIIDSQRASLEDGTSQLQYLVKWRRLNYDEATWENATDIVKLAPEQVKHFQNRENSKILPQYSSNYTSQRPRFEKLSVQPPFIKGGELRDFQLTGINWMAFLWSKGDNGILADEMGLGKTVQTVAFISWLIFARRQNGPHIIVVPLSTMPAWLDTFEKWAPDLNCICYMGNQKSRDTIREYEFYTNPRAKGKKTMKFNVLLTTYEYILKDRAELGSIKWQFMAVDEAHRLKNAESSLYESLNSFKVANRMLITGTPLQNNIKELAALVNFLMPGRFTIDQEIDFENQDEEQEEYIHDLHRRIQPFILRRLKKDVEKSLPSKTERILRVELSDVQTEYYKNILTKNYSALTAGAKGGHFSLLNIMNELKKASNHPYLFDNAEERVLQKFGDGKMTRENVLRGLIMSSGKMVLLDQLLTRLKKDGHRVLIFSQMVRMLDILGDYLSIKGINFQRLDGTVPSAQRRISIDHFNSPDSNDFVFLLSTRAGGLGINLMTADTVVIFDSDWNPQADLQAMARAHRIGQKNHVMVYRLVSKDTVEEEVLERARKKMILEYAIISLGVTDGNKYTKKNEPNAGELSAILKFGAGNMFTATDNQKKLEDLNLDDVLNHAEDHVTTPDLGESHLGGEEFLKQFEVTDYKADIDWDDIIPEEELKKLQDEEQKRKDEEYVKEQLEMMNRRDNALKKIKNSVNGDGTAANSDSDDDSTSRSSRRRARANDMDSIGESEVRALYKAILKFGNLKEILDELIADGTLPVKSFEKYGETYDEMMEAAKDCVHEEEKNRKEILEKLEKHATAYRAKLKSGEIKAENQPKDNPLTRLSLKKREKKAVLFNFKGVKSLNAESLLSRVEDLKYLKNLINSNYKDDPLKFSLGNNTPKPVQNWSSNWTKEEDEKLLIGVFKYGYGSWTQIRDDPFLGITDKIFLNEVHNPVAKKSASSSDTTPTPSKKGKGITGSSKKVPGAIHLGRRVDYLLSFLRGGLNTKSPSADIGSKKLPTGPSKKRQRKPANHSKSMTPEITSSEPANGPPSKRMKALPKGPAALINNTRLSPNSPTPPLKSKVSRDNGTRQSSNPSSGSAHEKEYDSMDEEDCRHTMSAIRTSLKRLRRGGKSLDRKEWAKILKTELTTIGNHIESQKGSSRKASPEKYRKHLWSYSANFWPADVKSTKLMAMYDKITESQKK
# Sialic acid-binding Ig-like lectin 9 (Homo sapiens), sequence (Q9Y336 whole entry): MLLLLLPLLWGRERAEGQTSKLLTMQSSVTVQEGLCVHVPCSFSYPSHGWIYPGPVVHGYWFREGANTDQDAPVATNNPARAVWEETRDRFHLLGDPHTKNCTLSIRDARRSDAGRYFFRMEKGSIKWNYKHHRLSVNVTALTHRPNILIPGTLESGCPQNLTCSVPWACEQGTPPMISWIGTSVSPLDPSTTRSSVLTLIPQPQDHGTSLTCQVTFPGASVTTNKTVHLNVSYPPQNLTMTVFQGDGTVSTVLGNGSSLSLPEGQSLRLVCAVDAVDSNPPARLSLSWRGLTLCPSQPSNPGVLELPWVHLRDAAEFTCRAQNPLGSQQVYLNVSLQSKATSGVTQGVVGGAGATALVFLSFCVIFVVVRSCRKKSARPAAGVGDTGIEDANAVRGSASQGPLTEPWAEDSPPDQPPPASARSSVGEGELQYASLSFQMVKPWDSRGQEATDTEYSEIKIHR
# Protein translocase subunit SecA (Escherichia coli (strain K12)), sequence (P10408 whole entry): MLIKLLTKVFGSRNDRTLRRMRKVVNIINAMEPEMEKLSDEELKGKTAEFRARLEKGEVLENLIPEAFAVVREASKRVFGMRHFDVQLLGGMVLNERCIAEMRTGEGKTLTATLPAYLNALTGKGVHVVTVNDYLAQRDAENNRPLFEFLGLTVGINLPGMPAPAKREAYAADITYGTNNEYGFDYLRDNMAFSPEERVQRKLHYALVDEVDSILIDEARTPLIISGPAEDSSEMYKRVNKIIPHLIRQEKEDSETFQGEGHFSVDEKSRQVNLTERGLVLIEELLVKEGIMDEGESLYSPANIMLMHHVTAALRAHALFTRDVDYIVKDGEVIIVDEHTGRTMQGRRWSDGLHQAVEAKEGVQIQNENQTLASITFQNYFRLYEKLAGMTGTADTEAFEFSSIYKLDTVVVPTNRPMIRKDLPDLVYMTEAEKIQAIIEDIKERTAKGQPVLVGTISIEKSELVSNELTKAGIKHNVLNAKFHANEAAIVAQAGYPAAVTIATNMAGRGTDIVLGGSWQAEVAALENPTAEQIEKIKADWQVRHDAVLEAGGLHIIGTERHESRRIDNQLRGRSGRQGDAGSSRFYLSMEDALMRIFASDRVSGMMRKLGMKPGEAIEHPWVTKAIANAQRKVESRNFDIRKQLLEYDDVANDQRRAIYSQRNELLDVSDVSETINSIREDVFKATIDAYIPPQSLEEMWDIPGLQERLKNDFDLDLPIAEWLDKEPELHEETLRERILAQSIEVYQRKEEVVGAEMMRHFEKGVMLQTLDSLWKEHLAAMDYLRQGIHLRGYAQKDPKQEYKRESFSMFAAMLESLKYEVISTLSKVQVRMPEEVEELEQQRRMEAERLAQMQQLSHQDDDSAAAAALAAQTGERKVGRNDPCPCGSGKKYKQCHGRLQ
compound,measurement,setting,value
COC(=O)Nc1cc(Cl)cc(Cl)c1,PXC50,[1]; MAX_EFFECT 8.423326134,< 3
same,PXC50,[1]; MAX_EFFECT 23.76425856,< 3
O=C(O)CN1CCC(F)(F)C2(CCN(c3ccccn3)C2)C1 (stereo not given),PXC50,[1]; MAX_EFFECT 7.981220657,< 4
same,PXC50,[1]; MAX_EFFECT 9.814814815,< 4
Cc1ccc(N2CCC3(CN(CCO)CCC3(F)F)C2)nn1 (stereo not given),PXC50,[1]; MAX_EFFECT 9.719626168,< 4
same,PXC50,[1]; MAX_EFFECT 11.33786848,< 4
O=C1CSC(c2ccc(O)c(Cl)c2)c2c(n(C3CCOCC3)[nH]c2=O)N1 (stereo not given),Percent Effect,[2],-3.7%
same,Percent Effect,[3],20%
same,Percent Effect,[4],-0.726%
same,Percent Effect,[5],0.0426%
same,Percent Effect,[6],4.6%
same,Percent Effect,Trypanosoma cruzi,2.36%
same,Percent Effect,[7]; 30 µM,4.87%
same,Percent Effect,[7]; 33.3 µM,-14.3%
same,Percent Effect,[8],8.87%
same,Percent Effect,Homo sapiens,8.4%
same,Percent Effect,[9],-12.7%
same,Percent Effect,[10],9.52%
same,Percent Effect,[11],17.9%
same,Percent Effect,[12],-15.1%
Cc1ccc(CN2CCC3(CC2)C(=O)N(C)c2ccccc23)s1,Percent Effect,[2],-4.09%
same,Percent Effect,[3],8.11%
same,Percent Effect,[4],7.84%
same,Percent Effect,[5],-1.34%
same,Percent Effect,[6],6.95%
same,Percent Effect,Trypanosoma cruzi,-0.781%
same,Percent Effect,[7]; 33.3 µM,2.08%
same,Percent Effect,[8],16.8%
same,Percent Effect,Homo sapiens,20.4%
same,Percent Effect,[9],-2.26%
same,Percent Effect,[10],7.92%
same,Percent Effect,[11],11%
same,Percent Effect,[12],5.6%
OCCN1CCC(F)(F)C2(CCN(c3cccnc3)C2)C1 (stereo not given),PXC50,[1]; MAX_EFFECT 6.355140187,< 4
same,PXC50,[1]; MAX_EFFECT 7.256235828,< 4
FC(F)(F)c1cc(-c2cccs2)nc(N2CCN3CCCC3C2)n1 (stereo not given),PXC50,[1]; MAX_EFFECT 13.05483029,< 4
same,PXC50,[1]; MAX_EFFECT 13.8381201,< 4
Cc1nc(CN2CCOCC3(CCN(c4ncccn4)C3)C2)cs1 (stereo not given),Percent Effect,[2],-4.37%
same,Percent Effect,[3],10.8%
same,Percent Effect,[4],2.24%
same,Percent Effect,[5],2.91%
same,Percent Effect,[6],-0.742%
same,Percent Effect,Trypanosoma cruzi,1.17%
same,Percent Effect,[7]; 33.3 µM,3.75%
same,Percent Effect,[8],6.68%
same,Percent Effect,Homo sapiens,-5.73%
same,Percent Effect,[9],-14.6%
same,Percent Effect,[10],13.9%
same,Percent Effect,[11],11%
same,Percent Effect,[12],-4.52%
